High-throughput results deposited in PubChem by several laboratories.
An excerpt weighted towards active compounds, which were near 4.7% of everything screened.
proKLK7 act: proKLK7 (human) activation, primary screen | AID 652039 | actives 0.9% (n = 370,000) | purified proKLK7, EDANS-DABCYL substrate fluorescence; 100% is mature enzyme control, 0% vehicle | P49862 | activation, % at 7 µM;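 active means activation above the mean of all tested compounds plus 3 SD, computed per campaign excluding outliers beyond control limits, cut at about 13% in these data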
ADAM10 inh: inhibitors of human ADAM10. O14672. recombinant ADAM10, EDANS/DABCYL FRET peptide cleavage, 3 h. inhibition, % at 7 µM. actives 0.62% (n = 370,000). AID 720582;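 active means inhibition above a per-campaign cutoff equal to the mean of compounds falling between control-based bounds plus 3 SD, cut at about 20% in these data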
Target sequence (O14672 214-748 limits assumed): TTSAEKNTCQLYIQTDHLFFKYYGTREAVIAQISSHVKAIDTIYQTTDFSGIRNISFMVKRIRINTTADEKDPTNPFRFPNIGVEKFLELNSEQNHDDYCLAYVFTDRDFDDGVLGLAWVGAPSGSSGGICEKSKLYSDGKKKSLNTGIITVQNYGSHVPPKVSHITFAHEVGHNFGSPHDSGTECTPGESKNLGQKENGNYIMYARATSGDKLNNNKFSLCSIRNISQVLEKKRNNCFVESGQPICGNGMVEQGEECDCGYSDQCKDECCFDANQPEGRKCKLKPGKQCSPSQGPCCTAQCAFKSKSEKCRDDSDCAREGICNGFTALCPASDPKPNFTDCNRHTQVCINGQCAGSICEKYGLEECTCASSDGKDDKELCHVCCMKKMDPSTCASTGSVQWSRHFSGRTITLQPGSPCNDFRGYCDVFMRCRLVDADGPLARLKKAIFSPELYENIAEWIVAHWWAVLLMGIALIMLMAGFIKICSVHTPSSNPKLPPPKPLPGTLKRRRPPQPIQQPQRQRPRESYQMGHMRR
MPTP block: permeability transition pore inhibition. isolated mouse mitochondria, Ca2+ swelling absorbance, 30 min. inhibition, % at 10 µM. actives 1.4% (n = 360,000);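 active means inhibition of 50% or more, scaled per plate between neutral and stimulator controls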
ADAM17 inh: inhibits human ADAM17; P78536; actives 0.83% (n = 370,000); recombinant ADAM17, EDANS/DABCYL FRET peptide cleavage; inhibition, % at 6.95 µM;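 active means inhibition above the mean of compounds lying between control limits plus 3 SD, set per campaign, cut at about 8.5% in these data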
Pemphigus Ab inh: blocks pemphigus antibody binding to human desmoglein-3. P32926. DSG3-coupled beads, scFv-anti-DSG3-GFP binding, flow cytometry; hits give low values. binding (percent of control), % at 10 µM. actives 0.48% (n = 310,000);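 active means binding more than 3 SD below its plate's average and above zero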;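 further: hits lower antibody fragment binding to DSG3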
rCAG binder: molecules binding r(CAG) RNA repeats | r(CAG) RNA repeat, TO-PRO-1 dye displacement fluorescence | inhibition, % at 3 µM | actives 1.3% (n = 370,000);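 active means inhibition above the plate cutoff, the mean of all test compounds on that plate plus 3 SD, cut at about 35% in these data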;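 further: higher means more dye released from RNA so lower well fluorescence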
MPTP counter: mitochondrial membrane potential, counter-screen | actives 78% (n = 5,000) | shares compounds with MPTP block | inhibition, % at 10 µM | isolated mitochondria, Rhodamine 123 fluorescence; in the data active means inhibition above about 22%
rCAG bind conf: r(CAG) RNA repeat binding, confirmation; actives 70% (n = 4,300); TO-PRO-1 dye displacement fluorescence; AID 652065; inhibition, % at 3 µM; shares compounds with rCAG binder;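 active means inhibition above a per-plate cutoff, the mean inhibition of sample wells plus 3 SD, cut at about 35% in these data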;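 further: loss of TO-PRO-1 fluorescence as compound displaces dye from 1x1 AA loop RNA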
dCAG dye counter: DNA CAG dye complex inhibition counter-screen; shares compounds with rCAG binder; d(CAG) DNA oligo TO-PRO-1 dye displacement, fluorescence; inhibition, % at 3 µM; actives 94% (n = 4,300); AID 652068;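 active means inhibition above its plate's cutoff, the mean test-well inhibition plus 3 SD, cut at about 4.8% in these data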;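 further: hits displace the dye from DNA and so lower well fluorescence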
Of the large screens only hits and unclear results are named; the others gave an inactive call (follow-up assays come after a bar, where shown).

CCCN=C1N/C(=C\c2ccco2)C(=O)N1c1ccccc1	none
Cc1cccc(NC(=O)c2ccc(Cl)c(S(=O)(=O)N3CCc4ccccc43)c2)n1	none (no result: Pemphigus Ab inh)
Cc1ccccc1-c1cc(C(=O)Nc2sc(C(=O)OC(C)C)c(C)c2C#N)c2ccccc2n1	MPTP block 91, rCAG binder 47 | MPTP counter 79 | rCAG bind conf 62 | dCAG dye counter 28
O=C(NC(NC(=S)Nc1c(Cl)cccc1Cl)C(Cl)(Cl)Cl)c1cccc([N+](=O)[O-])c1 (centres undefined)	MPTP block 73, rCAG binder 47 | MPTP counter 54 | rCAG bind conf 36 | dCAG dye counter 16
CCCN1C(=O)C2(OCCO2)c2cc(Cl)ccc21	none
COC(=O)[C@]12C[C@H](CC(=O)NCc3cccc4ccccc34)C(=O)N(CCC3=CCCCC3)C1=C[C@H](C(C)(C)C)O[C@@H]2C	none (no result: MPTP block, Pemphigus Ab inh)
O=C(Nc1cc(S(=O)(=O)Nc2ccccc2Cl)ccc1O)c1cc2c(s1)CCCC2	MPTP block 89, rCAG binder 48 | MPTP counter 83 | rCAG bind conf 67 | dCAG dye counter 26
Cc1nc(SCC(=O)N(C)c2ccccc2)[nH]c(=O)c1C	none (no result: proKLK7 act, MPTP block, Pemphigus Ab inh, rCAG binder)
CCOc1ccc(NC(=S)NNC(=S)Nc2cccc(C(F)(F)F)c2)cc1	MPTP block 80, rCAG binder 38 | MPTP counter 57 | rCAG bind conf 55 | dCAG dye counter 22
O=C(NNC(=S)Nc1cccc(C(F)(F)F)c1)c1ccc(Cl)cc1Cl	MPTP block 101, rCAG binder 62 | MPTP counter 89 | rCAG bind conf 59 | dCAG dye counter 21
Cc1ccc(CN2CCC=CS2(=O)=O)cc1	none (no result: MPTP block, Pemphigus Ab inh)
COc1cc(/C=C2/C(=O)c3cccc([N+](=O)[O-])c3C2=O)c(Br)cc1O	MPTP block 134, rCAG binder 60 | MPTP counter 53 | rCAG bind conf 89 | dCAG dye counter 62
CCOC(=O)[C@]12CCCC=C1N(CCCOC)C(=O)[C@@H]2CC(=O)N1CCC(c2ccccc2)CC1	none (no result: MPTP block, Pemphigus Ab inh)
Cc1cc(Cl)ccc1OCC(=O)Nc1ccccc1NS(=O)(=O)c1cccs1	MPTP block 52, rCAG binder 42 | MPTP counter 78 | rCAG bind conf 51 | dCAG dye counter 11
O=C(NN1CC(=O)N(c2cc(Cl)cc(Cl)c2)CC1=O)c1cccs1	none
O=C1C=C(c2ccccc2C(F)(F)F)C[C@@H](c2ccc3c(c2)OCO3)C1	none
C[C@H](O)[C@@H]1CN2CCc3ccc(-c4ccc5c(c4)OCO5)cc3[C@@H]2C[C@@H]1N(C)C(=O)c1ccco1	none (no result: MPTP block, Pemphigus Ab inh)
Cc1ccc(S(=O)(=O)N2[C@H](CC(=O)OCc3ccccc3)OC[C@@H]2C)cc1	none (no result: Pemphigus Ab inh)
O=C(Nc1ccc(Cl)c(Cl)c1)N1CCOCC1	none
Cc1n[nH]c(=O)c2c(NC(=O)CSc3nn(-c4ccc(F)cc4)c(=S)s3)oc(C)c12	MPTP block 87, rCAG binder 40 | MPTP counter 84 | rCAG bind conf inactive | dCAG dye counter 13
CCCCCCCCCCCC(=O)c1c(O)cccc1O	MPTP block 66, rCAG binder 41 | MPTP counter 56 | rCAG bind conf 39 | dCAG dye counter 23
COc1ccc2cc(C(=O)NCc3ccco3)c(=O)oc2c1	none
COc1ccc(NC(=O)NC2(C)CCS(=O)(=O)C2)cc1 (centres undefined)	none
NC(c1ccccc1)c1csc(NC(=O)Nc2ccc(OC(F)(F)F)cc2)n1 (centres undefined)	MPTP block 70, rCAG binder 41 (no result: Pemphigus Ab inh) | MPTP counter 78 | rCAG bind conf 35 | dCAG dye counter 13
